Pf Dd2 inh: blocks in vitro growth of P. falciparum Dd2; AID 1347417; Potency, µM (top dose mostly 28.9 µM), for the others: top-dose activity, negative = inhibition, most hits filed as inhibitors; 4.3% of 120,000 active; P. falciparum Dd2 growth, SYBR Green, 72 h; active means well fitted inhibition curve with a large enough effect;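 further: plate controls were DMSO vehicle for no effect and reference drug for full effect; nearly all actives have a fitted effect of over 65% in size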
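Readout: SYBR Green fluorescence, 485 nm excitation, 535 nm emission, after ~16 h lysis at 37C. Before that, Dd2-infected red cells (2.5% hematocrit) grew 72 h with compound, 29 uM top final concentration.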
* hit, by the source's call; i = inactive; [ ] = another dose, or the depositor's remark. Many of the other results were omitted from the sample, so hits are more common in it than they were. Potency means the concentration at half of the fitted maximal effect.

SMILES	Pf Dd2 inh
COc1ccccc1C(=O)Nc1ccc(-c2nc3cc(C)cc(C)c3o2)cc1	3%
COc1cccc(NC(=O)N(CCC(C)C)C2CCN(C(C)C)CC2)c1	i
Cc1nc(-c2c3n(c(=O)n(CC(=O)Nc4ccc(Cl)cc4F)c2=O)CCCCC3)no1	3%
CC(C)C[C@@H](NC(=O)C1=C[C@@H](NC(=O)c2cnccn2)[C@@H](O)[C@H](O)C1)C(N)=O	-2%[44.1 µM]
CC(C)c1ccc(-c2noc(SCC(=O)N3CCN(c4ccc(F)cc4)CC3)n2)cc1	0.45µM*
Cn1nccc1C(=O)NCC1Cn2cccc2CN1Cc1ccccc1 (stereo not given)	-8%
Cn1cccc1C(=O)N[C@H]1CCN2C(=O)N(c3cccc(F)c3)C(=O)[C@@H]2C1	-11%[44.1 µM]
COc1nccnc1NC1CCN(C(=O)c2ccccc2)CC1	1%[5.79 µM]
COc1cccc(-c2nc(SCc3ccc(C)cc3)n3[nH]c(=O)cc3n2)c1	i
N[C@H]1CN(S(=O)(=O)c2ccc(OC(F)F)cc2)C[C@@H]1C1CC1	5.6µM*
O=C(NC1C[C@H]2CC[C@@H](C1)N2C(=O)C1CCCCC1)c1ccncc1 (stereo not given in full)	-3%
CN1CCN(Cc2ccc(Nc3cnc4ccc(-c5ccccc5)nn34)cc2)CC1	2.2µM*
CCc1ccc(-n2c(N3CCN(c4cccc(C)c4C)CC3)nc3ccccc3c2=O)cc1	11µM*
CC(C)c1ccc(CC(=O)N2CCCc3ncc(C(=O)Nc4cccnc4)cc32)cc1	0.63µM*
Cc1noc2c(N3CC[S+](=O)([O-])CC3)cc(-c3ccccc3)nc12	1%[44.1 µM]
COc1ccc(C(=O)NC2CCN(C(=O)N3CC4CC(C3)[C@H]3CCCC(=O)N3C4)CC2)cn1 (stereo not given in full)	i
Cc1ccc(CN2CCCCCNC(=O)CC2c2ccccc2)o1 (stereo not given)	-4%
O=C(c1cccnc1OC1CCN(C(=O)C2CC2)C1)N1CCOCC1 (stereo not given)	15%
O=C(c1ccccc1)N1CCC(Oc2nccnc2N2CCOCC2)C1 (stereo not given)	-1%
CC(C)CC(=O)N1C[C@@H](Oc2ccccc2)C[C@H]1C(=O)N1CCCC1	-1%
Cc1ccc(-c2c(C(=O)NCCc3ccc(Cl)cc3)oc(=O)c3ccccc23)cc1	-8%
CC(C)CN(CC(C)C)c1nnc(NC(=O)Nc2cccc(C(F)(F)F)c2)s1	11µM*
O=C(CN1CC2CC(C1)[C@H]1CCCC(=O)N1C2)NCc1ccc(N2CCOCC2)cc1 (stereo not given in full)	-20%
O=c1c2sc3ccccc3c2n(Cc2cccc(C(F)(F)F)c2)c(=O)n1Cc1ccccc1	-1%
OC1(CN2CCC(OCc3ccccn3)CC2)CNCCOC1 (stereo not given)	-19%
SMILES	Pf Dd2 inh
CCn1c(-c2ccc(S(=O)(=O)N3CCOCC3)cc2)csc1=Nc1ccc(C)c(Cl)c1	-20%
COc1cccc(CNC(=O)[C@H]2CCC[C@H]2NC(=O)c2cnc(C)cn2)c1	-3%
CN1C[C@@H](NC(=O)c2ccc3c(c2)OCO3)C[C@H]1c1nc(-c2ccc3ccccc3c2)no1	-22%
O=C(Cc1ccsc1)N1CCC(c2noc(C3CC3)n2)C1 (stereo not given)	i[5.79 µM]
O=C(C1CCCCC1)N1CCC(OC2CCN(Cc3ccccc3)CC2)CC1	i
CCCc1noc(-c2cccn3c(CNC(=O)Cc4ccccc4Cl)nnc23)n1	i
COc1ccc(Cl)cc1NC(=O)C[C@H]1NC(=O)c2ccccc2NC1=O	-23%
CN(CC1CCOC1)S(=O)(=O)c1ccc(Cl)s1 (stereo not given)	29%[5.79 µM]
O=C(NC1CCS(=O)(=O)C1)C1CCN(c2cnn(Cc3ccccc3)c(=O)c2)C1 (stereo not given)	-21%
COc1cccc(NC(=O)CSC2=Nc3ccccc3C3=NC(CC(=O)NCc4cccs4)C(=O)N23)c1 (stereo not given)	i
Cn1cccc1C(=O)N1CCC2(CCC(=O)N(CC3CCCO3)C2)CC1 (stereo not given)	-12%
COc1ccc(-c2noc(-c3cccn3CC(=O)NC3CCCC3)n2)cc1F	i
C[C@]1(CO)[C@H]2Cc3sc(NC(=O)c4ccco4)nc3[C@@H](CC(=O)Nc3ccccc3)[C@]2(C)CC[C@H]1O	7.1µM*
CCc1nc(-c2c3n(c(=O)n(CC(=O)Nc4cccc(OC)c4)c2=O)CCCCC3)no1	i
Cc1ccc(C)c(C(=O)N2CCC3(CC2)NC(=O)N(c2cccc(F)c2)N3)c1	13%
COC[C@@H]1CN(S(=O)(=O)c2cccc(F)c2)C[C@H]1c1ccccn1	-6%
Cc1c(C(=O)OC2CCC(C)CC2)[nH]c2c1C(=O)CC(c1ccccc1Cl)C2 (stereo not given)	-27%
O=S(=O)(c1ccccc1)N1CCCC(Cc2noc(-c3cccnc3)n2)C1 (stereo not given)	i
OCC(O)CNc1nccc(C2(c3ccccc3Cl)CCNCC2)n1 (stereo not given)	-14%
CCN(CC)C(=O)CCc1c(C)nn(-c2ccccc2)c1Oc1ccccc1	10µM*
O=C(NCc1ccc2c(c1)CCN2C(=O)c1ccc(Cl)cc1)c1ccco1	35%
COc1ccccc1NC(=O)Nc1ccc2n(c1=O)C[C@H]1C[C@@H]2CN(C2CCOCC2)C1	i
COc1ccccc1C(=O)N1CCC2(CC(c3cccc(C(F)(F)F)c3)=NO2)C1 (stereo not given)	17%
COCC1CN(C2CCC2)CC12CCN(C(=O)c1cccs1)CC2 (stereo not given)	-11%
COCc1nc(NCCCN2CCOCC2)cc(C2CC(N)C2)n1 (stereo not given)	-15%
SMILES	Pf Dd2 inh
COCCNC(=O)[C@@H]1CCC[C@@H](NC(=O)C2CC2)CN(C)C(=O)C1	23%[44.1 µM]
O=C1NCCCCCCN(C(=O)c2ccsc2)[C@H]2CCC[C@@H]12	19%
CN(CC1CCOC1)C(=O)Nc1cccc(F)c1 (stereo not given)	29%[5.79 µM]
O=C(C1CCC(CNS(=O)(=O)c2cccs2)CC1)N1CCN(c2ccc(Cl)cc2)CC1 (stereo not given)	13µM*
COc1ccc(CCN2C(=O)c3[nH]nc(-c4ccccc4O)c3C2c2ccccc2)cc1 (stereo not given)	8.9µM*
COc1ccc(CC(=O)N2CC(c3nnc(C(C)C)o3)C3(CCOCC3)C2)cc1OC (stereo not given)	-5%
COc1ccc(-c2noc([C@H](C)O)c2C(=O)NC2CC2)cc1	-18%[44.1 µM]
COc1ccc(CC(=O)NCC(=O)N2CCN(c3ccccn3)CC2)cc1	0%
CCn1ccc(C(=O)N2CCCN(S(C)(=O)=O)C(c3ccccc3)CC(=O)NCC2)n1 (stereo not given)	-20%
CCc1noc(-c2cccn3c(CNC(=O)CCC4CCCC4)nnc23)n1	i
COc1ccc(CN2CCc3nc(C(=O)Nc4ccc(Cl)cc4)oc3CC2)cc1OC	-9%
NC(=O)CN1CCC(C(=O)NCCCn2ncc3ccccc32)CC1	7%
CCCN(CC1CCOC1)C(=O)Nc1cccc(F)c1 (stereo not given)	19%[5.79 µM]
CCN(C(=O)Cn1c(=O)n(Cc2ccc3c(c2)OCO3)c(=O)c2ccc(C(=O)NC3CCCCC3)cc21)c1cccc(C)c1	1.3µM*
CCOc1ccc(NC(=O)C2CCN(C(=O)N3CC(C)Oc4ccc(Cl)cc43)CC2)cc1 (stereo not given)	13µM*
O=C(NC1CCCC1)N1CCC(Nc2cccnc2)C1 (stereo not given)	27%[5.79 µM]
Cn1cnc(S(=O)(=O)N2CCC3(CC2)NCCc2c3[nH]c3ccccc23)c1	-8%
Cc1ccc(NC(=O)Cn2c(=O)c(-c3noc(C)n3)c3n(c2=O)CCCC3)c(Cl)c1	i
COc1ccc(Nc2cc(C)nc3c(C)c(C)ccc23)cc1	-15%
Cc1ccc(Cl)cc1-n1ncc2c(NCCCc3ccccc3)ncnc21	20%

High-throughput results as filed in PubChem BioAssay.
